# Results from the supplement of paper PMC10037445.
# The full ranking holds about 2,900 compounds; the median of “NF-kB SEAP reporter activity, fold change vs agonist alone” is about 0.99, and the highest 2% start at about 2.6. The entries come from a sample that favours the highest values as a whole.
# Key:
# [1] = test system: RAW-Dual; assay: NF-kB SEAP reporter activity, fold change vs agonist alone; higher = enhanced NF-kB activity
# Method in brief: (§1)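 Library stock was pin-tooled at 50 nL into 384-well plates of RAW-Dual macrophages (50,000 cells/well, DMEM), followed 1 h later by a PRR agonist, and the cells were kept at 37 °C, 5% CO2. Supernatant collected after 20 hours was read for IRF by QuantiLuc luminescence and for NF-κB by QuantiBlue absorbance at 620 nm. Reporter activity is fold change over agonist-alone wells, and a well counted as cytotoxic when its IncuCyte confluency was below 70% of agonist controls in both mask sets.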
# [2] = test system: RAW-Dual; assay: NF-kB SEAP reporter activity, fold change vs agonist alone; cytotoxicity flag (confluency mask): not cytotoxic; higher = enhanced NF-kB activity
# Method in brief: as §1
# [3] = test system: RAW-Dual; assay: NF-kB SEAP reporter activity, fold change vs agonist alone; cytotoxicity flag (confluency mask): cytotoxic (confluency <70% of control); higher = enhanced NF-kB activity
# Method in brief: as §1
# [4] = library stock concentration (final ~1000-fold dilution): 10 mM, cytotoxicity flag (confluency mask): not cytotoxic, agonist: Imiquimod (TLR7) […]
# [5] = library stock concentration (final ~1000-fold dilution): 10 mM, cytotoxicity flag (confluency mask): not cytotoxic, agonist: MPLA (TLR4) […]
# [6] = agonist: ODN 1826 (TLR9) 0.5 ug/mL
# [7] = agonist: Pam2CSK4 (TLR2/6) 0.1 ug/mL
# [8] = agonist: Pam3CSK4 (TLR2/1) 0.1 ug/mL
structure (smiles),measurement,setting,value
CC(=O)N1c2ccc(-c3ccc(C(=O)O)cc3)cc2C(Nc2ccc(Cl)cc2)CC1C (centres undefined),NF-kB SEAP reporter activity,[1]; [4],1.56
same,NF-kB SEAP reporter activity,[1]; [5],2.37
CC(=O)N1c2ccc(-c3ccc(C(=O)O)cc3)cc2C(Nc2ccc(Cl)cc2)CC1C (centres undefined) (library stock concentration (final ~1000-fold dilution): 10 mM),NF-kB SEAP reporter activity,[2]; agonist: LPS (TLR4) 0.1 ug/mL,4.2
same,NF-kB SEAP reporter activity,[2]; [6],2.49
same,NF-kB SEAP reporter activity,[2]; [7],1.06
same,NF-kB SEAP reporter activity,[2]; [8],1.85
CC(=O)OC12COC1CC(O)C1(C)C(=O)C(O)C3=C(C)C(OC(=O)C(O)C(NC(=O)OC(C)(C)C)c4ccccc4)CC(O)(C(OC(=O)c4ccccc4)C21)C3(C)C.O.O.O (centres undefined),NF-kB SEAP reporter activity,[1]; [4],1.07
same,NF-kB SEAP reporter activity,[1]; [5],1.23
CC(=O)OC12COC1CC(O)C1(C)C(=O)C(O)C3=C(C)C(OC(=O)C(O)C(NC(=O)OC(C)(C)C)c4ccccc4)CC(O)(C(OC(=O)c4ccccc4)C21)C3(C)C.O.O.O (centres undefined) (library stock concentration (final ~1000-fold dilution): 10 mM),NF-kB SEAP reporter activity,[2]; agonist: LPS (TLR4) 0.1 ug/mL,1.26
same,NF-kB SEAP reporter activity,[2]; [6],0.91
same,NF-kB SEAP reporter activity,[2]; [7],0.697
same,NF-kB SEAP reporter activity,[2]; [8],0.713
CC1OC(OC2C(O)C(OCCc3ccc(O)c(O)c3)OC(CO)C2OC(=O)/C=C/c2ccc(O)c(O)c2)C(O)C(O)C1O (centres undefined),NF-kB SEAP reporter activity,[1]; [5],1.02
CC1OC(OC2C(O)C(OCCc3ccc(O)c(O)c3)OC(CO)C2OC(=O)/C=C/c2ccc(O)c(O)c2)C(O)C(O)C1O (centres undefined) (library stock concentration (final ~1000-fold dilution): 10 mM),NF-kB SEAP reporter activity,[2]; agonist: LPS (TLR4) 0.1 ug/mL,1.21
same,NF-kB SEAP reporter activity,[2]; [6],1.05
same,NF-kB SEAP reporter activity,[2]; [7],1.03
same,NF-kB SEAP reporter activity,[2]; [8],1.11
CN1CCCN=C1/C=C/c1cccc(O)c1.O=C(O)c1cc2ccccc2c(Cc2c(O)c(C(=O)O)cc3ccccc23)c1O,NF-kB SEAP reporter activity,[1]; [4],0.944
same,NF-kB SEAP reporter activity,[1]; [5],1.12
CN1CCCN=C1/C=C/c1cccc(O)c1.O=C(O)c1cc2ccccc2c(Cc2c(O)c(C(=O)O)cc3ccccc23)c1O (library stock concentration (final ~1000-fold dilution): 10 mM),NF-kB SEAP reporter activity,[2]; agonist: LPS (TLR4) 0.1 ug/mL,0.973
same,NF-kB SEAP reporter activity,[2]; [6],0.993
same,NF-kB SEAP reporter activity,[2]; [7],1.01
same,NF-kB SEAP reporter activity,[2]; [8],0.594
CC(C)N1CCN(Cc2cnc(-c3cc(-c4cccc5[nH]ccc45)cc4[nH]ncc34)o2)CC1 (library stock concentration (final ~1000-fold dilution): 10 mM),NF-kB SEAP reporter activity,[2]; agonist: LPS (TLR4) 0.1 ug/mL,4.66
same,NF-kB SEAP reporter activity,[2]; [6],0.196
same,NF-kB SEAP reporter activity,[2]; [7],0.982
same,NF-kB SEAP reporter activity,[2]; [8],1.86
CC(C)N1CCN(Cc2cnc(-c3cc(-c4cccc5[nH]ccc45)cc4[nH]ncc34)o2)CC1,NF-kB SEAP reporter activity,[1]; [4],0.519
same,NF-kB SEAP reporter activity,[1]; [5],1.83
C[N+]1(C)CCC[C@H]1C(=O)O (library stock concentration (final ~1000-fold dilution): 10 mM),NF-kB SEAP reporter activity,[2]; agonist: LPS (TLR4) 0.1 ug/mL,1.08
same,NF-kB SEAP reporter activity,[2]; [6],1.08
same,NF-kB SEAP reporter activity,[2]; [7],1.16
same,NF-kB SEAP reporter activity,[2]; [8],1.08
C[N+]1(C)CCC[C@H]1C(=O)O,NF-kB SEAP reporter activity,[1]; [4],0.952
same,NF-kB SEAP reporter activity,[1]; [5],0.985
CCCC(NC(=O)/C(C#N)=C/c1cccc(Br)n1)c1ccccc1 (centres undefined) (library stock concentration (final ~1000-fold dilution): 10 mM),NF-kB SEAP reporter activity,[2]; agonist: LPS (TLR4) 0.1 ug/mL,0.416
same,NF-kB SEAP reporter activity,[2]; [6],0.925
same,NF-kB SEAP reporter activity,[2]; [7],0.387
same,NF-kB SEAP reporter activity,[2]; [8],0.838
CCCC(NC(=O)/C(C#N)=C/c1cccc(Br)n1)c1ccccc1 (centres undefined),NF-kB SEAP reporter activity,[1]; [4],0.971
same,NF-kB SEAP reporter activity,[1]; [5],0.962
Cc1[nH]c2ccccc2c1CCNC(=O)c1cccs1 (library stock concentration (final ~1000-fold dilution): 10 mM),NF-kB SEAP reporter activity,[2]; agonist: LPS (TLR4) 0.1 ug/mL,1
same,NF-kB SEAP reporter activity,[2]; [6],1.06
same,NF-kB SEAP reporter activity,[2]; [7],1.12
same,NF-kB SEAP reporter activity,[2]; [8],0.991
Cc1[nH]c2ccccc2c1CCNCc1ccc(/C=C/C(=O)NO)cc1,NF-kB SEAP reporter activity,"[1]; library stock concentration (final ~1000-fold dilution): 10 mM, cytotoxicity flag (confluency mask): cytotoxic (confluency <70% of control), agonist: Imiquimod (TLR7) […]",2.51
same,NF-kB SEAP reporter activity,"[1]; library stock concentration (final ~1000-fold dilution): 10 mM, cytotoxicity flag (confluency mask): cytotoxic (confluency <70% of control), agonist: MPLA (TLR4) […]",2.63
Cc1[nH]c2ccccc2c1C1=C(NCCc2ccc(F)cc2)C(=O)N(C)C1=O (library stock concentration (final ~1000-fold dilution): 10 mM),NF-kB SEAP reporter activity,[2]; agonist: LPS (TLR4) 0.1 ug/mL,1.23
same,NF-kB SEAP reporter activity,[2]; [6],0.588
same,NF-kB SEAP reporter activity,[2]; [7],0.531
same,NF-kB SEAP reporter activity,[2]; [8],0.337
Cc1[nH]c2ccccc2c1CCNC(=O)c1cccs1,NF-kB SEAP reporter activity,[1]; [4],1.06
same,NF-kB SEAP reporter activity,[1]; [5],1.11
Cc1[nH]c2ccccc2c1CCNCc1ccc(/C=C/C(=O)NO)cc1 (library stock concentration (final ~1000-fold dilution): 10 mM),NF-kB SEAP reporter activity,[3]; agonist: LPS (TLR4) 0.1 ug/mL,4.6
same,NF-kB SEAP reporter activity,[3]; [6],0.219
same,NF-kB SEAP reporter activity,[3]; [7],0.886
same,NF-kB SEAP reporter activity,[3]; [8],1.47
Cc1[nH]c2ccccc2c1C1=C(NCCc2ccc(F)cc2)C(=O)N(C)C1=O,NF-kB SEAP reporter activity,[1]; [4],1.01
same,NF-kB SEAP reporter activity,[1]; [5],1.28
O=c1oc2cc(O)ccc2c2ccc(O)cc12,NF-kB SEAP reporter activity,[1]; [4],1.26
same,NF-kB SEAP reporter activity,[1]; [5],1.58
O=c1oc2cc(O)ccc2c2ccc(O)cc12 (library stock concentration (final ~1000-fold dilution): 10 mM),NF-kB SEAP reporter activity,[2]; agonist: LPS (TLR4) 0.1 ug/mL,1.08
same,NF-kB SEAP reporter activity,[2]; [6],0.575
same,NF-kB SEAP reporter activity,[2]; [7],0.257
same,NF-kB SEAP reporter activity,[2]; [8],0.455
CNC(=O)c1ccc(-c2cnc3cnc(-c4ccccc4)cn23)cc1,NF-kB SEAP reporter activity,[1]; [4],1.1
same,NF-kB SEAP reporter activity,[1]; [5],1.37
CNC(=O)c1ccc(-c2cnc3cnc(-c4ccccc4)cn23)cc1 (library stock concentration (final ~1000-fold dilution): 10 mM),NF-kB SEAP reporter activity,[2]; agonist: LPS (TLR4) 0.1 ug/mL,1.54
same,NF-kB SEAP reporter activity,[2]; [6],0.763
same,NF-kB SEAP reporter activity,[2]; [7],1.22
same,NF-kB SEAP reporter activity,[2]; [8],2.3
CC12CCC3c4ccc(O)cc4CC(CCCCCCCCCS(=O)CCCC(F)(F)C(F)(F)F)C3C1CCC2O (centres undefined),NF-kB SEAP reporter activity,[1]; [4],0.89
same,NF-kB SEAP reporter activity,[1]; [5],0.904
CC12CCC3c4ccc(O)cc4CC(CCCCCCCCCS(=O)CCCC(F)(F)C(F)(F)F)C3C1CCC2O (centres undefined) (library stock concentration (final ~1000-fold dilution): 10 mM),NF-kB SEAP reporter activity,[2]; agonist: LPS (TLR4) 0.1 ug/mL,0.714
same,NF-kB SEAP reporter activity,[2]; [6],0.721
same,NF-kB SEAP reporter activity,[2]; [7],0.634
same,NF-kB SEAP reporter activity,[2]; [8],0.864
CC#CC(=O)N1CCCC1c1nc(-c2ccc(C(=O)Nc3ccccn3)cc2)c2c(N)nccn12 (centres undefined),NF-kB SEAP reporter activity,[1]; [4],0.862
same,NF-kB SEAP reporter activity,[1]; [5],0.81
CC#CC(=O)N1CCCC1c1nc(-c2ccc(C(=O)Nc3ccccn3)cc2)c2c(N)nccn12 (centres undefined) (library stock concentration (final ~1000-fold dilution): 10 mM),NF-kB SEAP reporter activity,[2]; agonist: LPS (TLR4) 0.1 ug/mL,1.09
same,NF-kB SEAP reporter activity,[2]; [6],0.844
same,NF-kB SEAP reporter activity,[2]; [7],0.581
same,NF-kB SEAP reporter activity,[2]; [8],0.793
COC1OC(COS(=O)(=O)O)C(OC2OC(C(=O)O)C(OC3OC(COS(=O)(=O)O)C(OC4OC(C(=O)O)C(OC5OC(COS(=O)(=O)O)C(O)C(O)C5NS(=O)(=O)O)C(O)C4O)C(OS(=O)(=O)O)C3NS(=O)(=O)O)C(O)C2OS(=O)(=O)O)C(O)C1NS(=O)(=O)O (centres undefined),NF-kB SEAP reporter activity,"[1]; library stock concentration (final ~1000-fold dilution): 10 mM water, cytotoxicity flag (confluency mask): not cytotoxic, agonist: Imiquimod (TLR7) […]",1.04
same,NF-kB SEAP reporter activity,"[1]; library stock concentration (final ~1000-fold dilution): 10 mM water, cytotoxicity flag (confluency mask): not cytotoxic, agonist: MPLA (TLR4) […]",1.06
COC1OC(COS(=O)(=O)O)C(OC2OC(C(=O)O)C(OC3OC(COS(=O)(=O)O)C(OC4OC(C(=O)O)C(OC5OC(COS(=O)(=O)O)C(O)C(O)C5NS(=O)(=O)O)C(O)C4O)C(OS(=O)(=O)O)C3NS(=O)(=O)O)C(O)C2OS(=O)(=O)O)C(O)C1NS(=O)(=O)O (centres undefined) (library stock concentration (final ~1000-fold dilution): 10 mM water),NF-kB SEAP reporter activity,[2]; agonist: LPS (TLR4) 0.1 ug/mL,1.06
same,NF-kB SEAP reporter activity,[2]; [6],1.3
same,NF-kB SEAP reporter activity,[2]; [7],1.25
same,NF-kB SEAP reporter activity,[2]; [8],1.04
